Inconclusive results are not listed. Active and inactive are the calls of the source. Unless noted, calls follow the shape of the dose curve; as a rule, active = well fitted curve in either direction with a large enough effect (not every such curve was filed as active); inconclusive = small, poorly fitted or top-dose-only effect, or another doubt; inactive = flat fitted curve, though single readings scatter.
What was measured:
[1] = target: Lysosomal acid glucosylceramidase (Homo sapiens) (UniProt P04062); test: Glucocerebrosidase-p2 (AID 348; in the data active = potency below about 10 µM; also: potency is read from the fitted curve at half-maximal effect); conditions: purified GBA, blue fluorogenic substrate, 40 min
Method in brief: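 Compounds titrated from 0.6 nM upwards against 0.2 nM enzyme in pH 5.9 citric acid/KH2PO4, taurocholate, tween-20; blue fluorogenic substrate 80 uM, 40 min room temperature, stopped and read Ex 365/Em 440 for AC50.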

[2] = AP1 Signaling Pathway (AID 357); conditions: ME-180 AP-1-bla reporter, EGF-induced, beta-lactamase ratio, 5 h; at 7.69 µM (top of the series) unless noted;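 also: ME-180 reporter cells stimulated with EGF at its EC50 level; % is scaled to controls: 0 for no effect and ±100 for the full control effect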
Method in brief: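 First, ME-180 AP-1-bla cells were cultured overnight at 37 °C in low-serum Opti-MEM. Next, titrated compounds with EC50 EGF were incubated 5 hours. Finally, CCF4 was added for 2.5 hours and the 460/530 nm ratio recorded.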

[3] = target: Cytochrome P450 1A2 (Homo sapiens) (UniProt P05177); test: p450-cyp1a2 (AID 410; calls by dose curve; also: potency is read from the fitted curve at half-maximal effect;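 as to activity change, negative = inhibition: -100% = full effect of reference inhibitor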); conditions: recombinant CYP1A2, luciferin-ME demethylation, luminescence; series mostly up to 11.4 µM
Method in brief: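 20nM CYP1A2 with 100uM Luciferin-ME (at Km) in 100mM KPO4; compound preincubated 10 min, NADPH regeneration added, 60 min at room temperature. Luciferin quantified by luminescence after detection reagent; normalized to 57 uM furafylline.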

[4] = NFAT Signaling Pathway (AID 444); conditions: Jurkat NFAT-bla M1, carbachol, beta-lactamase ratio, 5 h; at 7.69 µM (top of the series) unless noted;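 also: carbachol stimulus at about its EC50 of 1 µM final; % is scaled to controls: 0 for no effect and ±100 for the full control effect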
Method in brief: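 Jurkat cells with NFAT-driven β-lactamase reporter and co-expressed M1 receptor, stimulated with carbachol (final 1 uM, ~EC50), compound titration, 5 h at 37 °C. CCF4 loaded 1 h at RT; 460/530 nm ratio gave %activity and AC50.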

[5] = target: Glucocorticoid receptor (Homo sapiens) (UniProt P04150); test: GR-GFP Redistribution (AID 450;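 active = compounds whose dose series gives a full or clear partial fitted curve of increased nuclear translocation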; also: potency is read from the fitted curve at half-maximal effect); conditions: U2OS GR-GFP nuclear translocation, laser cytometry, 2 h
[6] = target: Glucocorticoid receptor (Homo sapiens) (UniProt P04150); test: GR-EFC Redistribution (AID 451; calls by dose curve; also: potency is read from the fitted curve at half-maximal effect); conditions: CHO-K1 GR-EFC translocation, beta-gal luminescence, 2 h
Method in brief: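 CHO-K1 cells expressing nuclear EA and GR-ED fragments of b-gal; compounds titrated up to 46 uM final, 2 h at 37 C. GR nuclear translocation read as complemented b-gal luminescence after 1 h RT detection.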

[7] = target: Mitogen-activated protein kinase 10 (Mus musculus) (UniProt Q61831); test: JNK3 AlphaScreen Assay (AID 530); conditions: JNK3 lysate, c-Jun phosphorylation; series mostly up to 11.4 µM;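 also: kinase came from lysate of stimulated human HepG2 cells; signal reports phosphorylation of biotinylated GST-cJun 1-79 at Ser73 with 10 µM ATP; % is scaled to controls: 0 for no effect and ±100 for the full control effect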
Method in brief: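 Pre-activated (IL-1β/TNFα) JNK3 in HepG2 lysates phosphorylates biotin-GST-cJun(1-79), 10 uM ATP; anti-phospho-cJun(Ser73) AlphaScreen read at room temperature, pH 7.6 Tris buffer. Compounds pre-incubated 15 min as titrations.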

[8] = target: 3',5'-cyclic-AMP phosphodiesterase 4B (Homo sapiens) (UniProt Q07343); test: qHTS Assay for Inhibitors of PDE-IV (AID 607; active = well fitted activation curve with a large enough effect in the main read-out, with a control signal flat, not every such curve was filed as active; also: % of control where 0% means no effect); conditions: HEK293 ACTOne CNG channel cells, membrane potential fluorescence; series mostly up to 22.9 µM
Method in brief: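 The readout is membrane depolarisation from a cAMP-sensing CNG channel, detected with a potential dye at ex 535/em 590. Cells were HEK293-derived (endogenous PDE-IV) at 1000 cells/well, titrated up to 22.9 uM final.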

[9] = Stat Signaling Pathway (AID 446); conditions: ME-180 SIE beta-lactamase reporter, IL-6 stimulated, 5 h; at 7.69 µM (top of the series) unless noted;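 also: ME-180 cervical cancer cells given 40 pM IL-6 alongside compound; SIE-controlled beta-lactamase reporter measured as 460/530 nm FRET emission ratio; % is scaled to controls: 0 for no effect and ±100 for the full control effect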
Method in brief: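 Screening format detects activators and inhibitors alike: ME-180 SIE-bla cells stimulated at 40 pM IL-6 for 5 hrs with compound, then dual-emission beta-lactamase read at 405 nm excitation.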

[10] = target: Cytochrome P450 2C9 (Homo sapiens) (UniProt P11712); test: qHTS Assay for Inhibitors and Substrates of Cytochrome P450 2C9 (AID 883; active = well fitted curve in the direction sought with a large enough effect; an effect the other way counts as inactive or inconclusive; also: nearly all actives have a fitted effect of over 60% in size; also: potency is read from the fitted curve at half-maximal effect); conditions: recombinant CYP2C9, luciferin-H luminescence, 60 min; series mostly up to 11.4 µM
Method in brief: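 Human CYP2C9 (10nM) with Luciferin-H at 100uM (its KM) in 25mM KPO4; compound preincubated 10 min at 37C, then NADPH regeneration for 60 min at 37C. Luciferin read by luminescence after detection reagent; normalized to 57uM sulphaphenazole as full inhibition.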

[11] = qHTS Assay for Identification of Small Molecule Agonists for Hypoxia Response Element Signaling Pathway (AID 914; active = well fitted activation curve with a large enough effect in the signal ratio, with a control signal flat, not every such curve was filed as active; the % refers to the signal ratio; also: % of control where 0% means no effect); conditions: ME-180 (cervical carcinoma) HRE-bla reporter, beta-lactamase ratio, CoCl2, 17 h; activation: stronger effect = higher value
Method in brief: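 Cells were plated overnight, pin-dosed with compound in a titration series, co-stimulated with EC50 CoCl2 and incubated 17 hours at 37 degrees Celsius. CCF4 substrate was then loaded, and AC50 values came from the 460nm/530nm ratio.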

[12] = target: Cytochrome P450 3A4 (Homo sapiens) (UniProt P08684); test: qHTS Assay for Activators of Cytochrome P450 3A4 (AID 885; active = well fitted curve in the direction sought with a large enough effect; an effect the other way counts as inactive or inconclusive; also: nearly all actives have a fitted effect of over 65% in size); conditions: recombinant CYP3A4, Luciferin-PPXE luminescence, 60 min; series mostly up to 11.4 µM
Method in brief: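 Steps: enzyme/substrate mix dispensed; compound added, 10 min RT; NADPH regeneration solution added, 60 min RT; luciferin detection buffer stops reaction; 20 min later luminescence measured.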

Glucocorticoid receptor (Homo sapiens), sequence (P04150 whole entry, looked up, the tested form may be a part): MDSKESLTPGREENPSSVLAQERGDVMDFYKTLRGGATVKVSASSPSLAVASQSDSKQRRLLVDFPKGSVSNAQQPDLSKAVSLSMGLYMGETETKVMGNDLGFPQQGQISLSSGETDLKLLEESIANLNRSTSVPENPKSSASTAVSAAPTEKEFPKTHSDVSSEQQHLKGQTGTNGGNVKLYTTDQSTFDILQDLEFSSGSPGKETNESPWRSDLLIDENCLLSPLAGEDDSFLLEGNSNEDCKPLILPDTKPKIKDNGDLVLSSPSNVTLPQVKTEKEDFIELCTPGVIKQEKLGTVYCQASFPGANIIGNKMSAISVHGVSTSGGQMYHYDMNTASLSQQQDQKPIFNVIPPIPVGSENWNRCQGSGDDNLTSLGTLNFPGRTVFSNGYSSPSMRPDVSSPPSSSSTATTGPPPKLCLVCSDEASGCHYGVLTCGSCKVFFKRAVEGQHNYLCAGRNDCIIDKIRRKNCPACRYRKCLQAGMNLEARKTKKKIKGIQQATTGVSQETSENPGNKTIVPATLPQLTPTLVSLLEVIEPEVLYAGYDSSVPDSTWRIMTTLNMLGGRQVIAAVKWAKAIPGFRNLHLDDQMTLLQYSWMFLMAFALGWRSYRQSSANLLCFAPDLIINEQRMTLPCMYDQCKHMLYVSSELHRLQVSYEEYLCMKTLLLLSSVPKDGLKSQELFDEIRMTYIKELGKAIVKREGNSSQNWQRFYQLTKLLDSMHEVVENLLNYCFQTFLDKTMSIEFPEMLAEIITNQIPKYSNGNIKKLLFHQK
Lysosomal acid glucosylceramidase (Homo sapiens), sequence (P04062 whole entry, looked up): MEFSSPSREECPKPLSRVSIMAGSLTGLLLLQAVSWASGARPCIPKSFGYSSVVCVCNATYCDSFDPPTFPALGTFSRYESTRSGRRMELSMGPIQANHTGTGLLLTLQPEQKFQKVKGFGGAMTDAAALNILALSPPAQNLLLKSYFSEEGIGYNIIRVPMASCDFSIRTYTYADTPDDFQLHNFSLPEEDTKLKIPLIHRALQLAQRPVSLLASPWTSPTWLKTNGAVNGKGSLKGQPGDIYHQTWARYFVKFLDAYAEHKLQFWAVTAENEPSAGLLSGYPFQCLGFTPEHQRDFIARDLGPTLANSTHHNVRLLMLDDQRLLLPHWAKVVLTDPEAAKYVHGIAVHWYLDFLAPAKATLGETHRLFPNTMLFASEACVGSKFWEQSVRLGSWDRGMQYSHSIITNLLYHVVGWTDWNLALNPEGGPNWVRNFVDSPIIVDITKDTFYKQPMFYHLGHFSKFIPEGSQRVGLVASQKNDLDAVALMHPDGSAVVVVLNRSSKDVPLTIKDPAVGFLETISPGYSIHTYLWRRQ
Cytochrome P450 1A2 (Homo sapiens), sequence (P05177 whole entry, looked up): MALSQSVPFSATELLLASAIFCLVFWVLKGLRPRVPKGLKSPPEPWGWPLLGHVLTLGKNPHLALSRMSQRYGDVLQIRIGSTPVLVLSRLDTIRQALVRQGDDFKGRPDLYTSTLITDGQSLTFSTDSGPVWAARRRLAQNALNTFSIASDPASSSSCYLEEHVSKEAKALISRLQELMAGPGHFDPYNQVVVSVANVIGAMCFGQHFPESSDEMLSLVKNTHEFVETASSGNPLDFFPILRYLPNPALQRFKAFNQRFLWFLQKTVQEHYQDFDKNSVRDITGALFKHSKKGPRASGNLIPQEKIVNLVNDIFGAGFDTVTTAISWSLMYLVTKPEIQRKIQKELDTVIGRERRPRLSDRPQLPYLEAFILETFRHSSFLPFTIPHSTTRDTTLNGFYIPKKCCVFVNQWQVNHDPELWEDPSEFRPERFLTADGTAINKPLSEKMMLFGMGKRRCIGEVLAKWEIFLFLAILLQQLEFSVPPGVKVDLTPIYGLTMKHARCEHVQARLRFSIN
Cytochrome P450 2C9 (Homo sapiens), sequence (P11712 whole entry, looked up): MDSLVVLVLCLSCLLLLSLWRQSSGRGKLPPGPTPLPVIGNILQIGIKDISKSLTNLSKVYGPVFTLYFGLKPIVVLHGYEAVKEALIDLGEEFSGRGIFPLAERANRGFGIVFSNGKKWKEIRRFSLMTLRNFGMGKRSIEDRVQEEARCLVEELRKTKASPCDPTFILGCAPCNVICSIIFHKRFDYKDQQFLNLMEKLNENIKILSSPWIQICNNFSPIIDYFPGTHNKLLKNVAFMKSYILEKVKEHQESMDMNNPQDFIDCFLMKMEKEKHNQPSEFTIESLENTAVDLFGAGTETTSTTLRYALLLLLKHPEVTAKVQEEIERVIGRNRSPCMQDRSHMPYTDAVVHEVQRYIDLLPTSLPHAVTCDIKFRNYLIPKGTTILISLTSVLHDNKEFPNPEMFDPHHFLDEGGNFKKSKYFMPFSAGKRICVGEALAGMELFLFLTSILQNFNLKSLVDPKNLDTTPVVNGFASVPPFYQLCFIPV
3',5'-cyclic-AMP phosphodiesterase 4B (Homo sapiens), sequence (Q07343 whole entry, looked up): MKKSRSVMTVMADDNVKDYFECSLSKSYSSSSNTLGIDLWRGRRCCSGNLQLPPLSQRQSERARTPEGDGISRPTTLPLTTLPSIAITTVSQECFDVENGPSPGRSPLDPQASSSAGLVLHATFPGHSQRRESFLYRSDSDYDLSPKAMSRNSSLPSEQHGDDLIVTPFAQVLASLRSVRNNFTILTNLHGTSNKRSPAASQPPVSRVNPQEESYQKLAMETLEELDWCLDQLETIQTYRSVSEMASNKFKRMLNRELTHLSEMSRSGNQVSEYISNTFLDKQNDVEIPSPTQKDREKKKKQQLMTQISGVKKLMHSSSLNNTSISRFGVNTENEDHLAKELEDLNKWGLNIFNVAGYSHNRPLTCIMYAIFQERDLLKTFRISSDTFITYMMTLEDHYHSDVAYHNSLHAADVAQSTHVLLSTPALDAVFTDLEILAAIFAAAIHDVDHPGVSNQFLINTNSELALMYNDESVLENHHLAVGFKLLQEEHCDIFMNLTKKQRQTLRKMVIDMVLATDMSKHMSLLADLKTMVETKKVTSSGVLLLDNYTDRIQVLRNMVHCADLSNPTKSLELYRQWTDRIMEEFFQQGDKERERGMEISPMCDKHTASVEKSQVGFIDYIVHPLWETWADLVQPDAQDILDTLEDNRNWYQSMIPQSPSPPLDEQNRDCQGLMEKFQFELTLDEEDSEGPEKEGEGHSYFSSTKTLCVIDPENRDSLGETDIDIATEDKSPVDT
Cytochrome P450 3A4 (Homo sapiens), sequence (P08684 whole entry, looked up): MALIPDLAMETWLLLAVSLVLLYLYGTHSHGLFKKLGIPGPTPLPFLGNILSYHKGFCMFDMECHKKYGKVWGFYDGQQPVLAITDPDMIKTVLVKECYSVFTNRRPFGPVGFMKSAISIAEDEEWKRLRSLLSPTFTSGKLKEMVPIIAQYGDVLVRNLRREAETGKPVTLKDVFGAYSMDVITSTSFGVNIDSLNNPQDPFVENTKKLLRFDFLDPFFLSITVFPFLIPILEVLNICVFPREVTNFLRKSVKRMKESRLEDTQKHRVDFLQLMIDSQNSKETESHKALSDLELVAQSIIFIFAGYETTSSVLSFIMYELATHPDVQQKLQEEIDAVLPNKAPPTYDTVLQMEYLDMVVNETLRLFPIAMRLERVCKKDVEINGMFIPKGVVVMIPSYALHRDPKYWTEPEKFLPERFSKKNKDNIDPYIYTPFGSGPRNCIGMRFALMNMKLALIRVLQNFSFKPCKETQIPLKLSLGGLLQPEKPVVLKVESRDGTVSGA

Cc1cccc(C)c1NC(=O)Nc1ccc(S(N)(=O)=O)cc1
inactive: Potency [1] > 11.4 µM | activity change, negative = inhibition [2] 3.48% | activity change, negative = inhibition [3] -10.8% [at 2.29 µM] | activity change, negative = inhibition [4] 11% | Potency [5] > 46 µM | Potency [6] > 9.22 µM | Potency [7] | Potency [8]

Cc1[nH]c2ccccc2c1-c1cc(-c2cc(-c3c(C)[nH]c4ccccc34)on2)no1
inactive: Potency [1] > 11.4 µM | activity change, negative = inhibition [2] 5.07% | activity change, negative = inhibition [4] -7.58% | activity, negative = inhibition [9] -1.93% | Potency [7] | Potency [8] | Potency [10]
active: Potency [3] 0.398 µM

Cc1cc(C)c2nc3c(c([C@H](O)[C@@H]4CCCCN4)c2c1)CC/C3=C/c1ccc(Cl)cc1
inactive: Potency [1] > 11.4 µM | activity change, negative = inhibition [2] 4.75% | Potency [3] | activity change, negative = inhibition [4] -2.24% | Potency [5] > 46 µM | Potency [6] > 9.22 µM | Potency [7] | Potency [8]

C[C@H]1CCCC2(CC[N+](C)(CCC[N+](C)(C)C)CC2)C1 (stereo partly drawn)
inactive: Potency [1] 11.6 µM | activity change, negative = inhibition [2] 14.2% | Potency [3] | activity change, negative = inhibition [4] -5.86% | Potency [5] > 46 µM | Potency [6] > 9.22 µM | Potency [7] | Potency [8]

CC(=NC1CCCCC1)c1ccccc1O
inactive: Potency [1] > 11.4 µM | activity change, negative = inhibition [2] 6.06% | Potency [3] | activity change, negative = inhibition [4] 16.7% | Potency [5] > 46 µM | Potency [6] > 9.22 µM | Potency [7] | Potency [8]

Cc1cc(C)c2c(SCc3ccc(Cl)cc3Cl)nc(N)nc2n1
inactive: Potency [1] > 11.4 µM | activity change, negative = inhibition [2] 0.307% | activity change, negative = inhibition [4] -14.4% | Potency [5] > 46 µM | Potency [6] > 9.22 µM | Potency [7] | Potency [8]
active: Potency [3] 3.16 µM

N#[N+]c1ccc(Nc2ccccc2)cc1
inactive: Potency [1] > 11.4 µM | activity change, negative = inhibition [2] -0.339% | Potency [3] | activity change, negative = inhibition [4] -28.8% | activity, negative = inhibition [9] -16.1% | Potency [7] | Potency [8]

C/C(C[n+]1ccccc1)=N\N=C(N)N
inactive: Potency [1] > 11.4 µM | activity change, negative = inhibition [2] 1.19% | Potency [3] | activity change, negative = inhibition [4] -14.3% | Potency [5] > 46 µM | Potency [6] > 9.22 µM | Potency [7] | Potency [8] | Potency [10] | activation [11] 3.43%

Clc1ccc2c(NCCNc3ccnc4cc(Cl)ccc34)ccnc2c1
active: Potency [3] 5.01 µM
inactive: Potency [1] > 11.4 µM | activity change, negative = inhibition [2] -4.82% | activity change, negative = inhibition [4] 4.01% | Potency [5] > 46 µM | Potency [6] > 9.22 µM | Potency [7] | Potency [8]

CO[C@@H]1/C=C\O[C@]2(C)Oc3c(C)c(O)c4c(O)c(cc(O)c4c3C2=O)NC(=O)/C(C)=C\C=C/[C@H](C)[C@@H](O)[C@H](C)[C@H](O)[C@H](C)[C@H](OC(C)=O)[C@@H]1C
inactive: Potency [1] > 11.4 µM | activity change, negative = inhibition [2] 1.83% | Potency [3] | activity change, negative = inhibition [4] -26.6% | activity, negative = inhibition [9] -1.99% | Potency [7] | Potency [8] | Potency [12]

O=C(O)c1ccccc1-c1ccccc1C(=O)Nc1ccc2c(c1)Cc1cc(F)ccc1-2
inactive: Potency [1] > 11.4 µM | activity change, negative = inhibition [2] -17.3% | activity change, negative = inhibition [4] -16.2% | Potency [5] > 46 µM | Potency [6] > 9.22 µM | Potency [7] | Potency [8]
active: Potency [3] 3.98 µM | Potency [10] 2.51 µM

Cc1cc(SCC(=O)c2ccc(Br)cc2)cc(C)[o+]1
active: Potency [3] 3.98 µM | Potency [10] 2.51 µM
inactive: Potency [1] > 11.4 µM | activity change, negative = inhibition [2] -6.95% | activity change, negative = inhibition [4] 27.1% | Potency [5] > 46 µM | Potency [6] > 9.22 µM | Potency [7] | Potency [8] | activation [11] 15.2%

CC(C)CSC[C@@H]1O[C@H](n2cnc3c(N)nccc32)[C@H](O)[C@@H]1O
inactive: Potency [1] > 11.4 µM | activity change, negative = inhibition [2] 4.75% | Potency [3] | activity change, negative = inhibition [4] 12.1% | Potency [5] > 46 µM | Potency [6] > 9.22 µM | Potency [7] | Potency [8]

— PubChem BioAssay (NCATS)
